Measured values reported in ChEMBL document CHEMBL3988442, “University of Dundee, Small-Polar-MMV Screening Library” (2021).

Biological target: AMP-activated protein kinase, AMPK (Homo sapiens) (UniProt P54646+O43741+P54619+Q9UGJ0+Q9Y478+Q13131+Q9UGI9)
Assay: AMP-dependent Kinase enzyme assay. An in vitro enzyme assay that detects ADP turnover that is directly proportional to AMPK activity. This uses naive AMPK that is activated during the assay with MK-8722
Type: functional
Design: scale not given: direction of the effect not stated beside the values
Details: 30 µM

Compound	Percent Effect [%]
CC(C)N(Cc1ccccn1)C(=O)CCOc1cccc(F)c1	-0.803
CC[C@@H](CO)NC(=O)c1cc(COc2ccc(OC)cc2Cl)[nH]n1	-0.681
Cc1cc(C2CCCN(CC(=O)N3CCc4ccccc43)C2)n[nH]1 (stereo not given)	-5.04
CCC(C)c1csc(NC(=O)c2sc(-c3nnc[nH]3)nc2C)n1 (stereo not given)	12.2
O=C1NCCN(C(=O)CCN2CCCO2)C1c1cccc(F)c1 (stereo not given)	-5.73
COc1ccc2c(c1)Cc1c-2nc(N)c(C#N)c1C1CCOC1 (stereo not given)	-32.8
Cc1cccc(CN2CCCC2c2cccc(Nc3nccs3)n2)c1 (stereo not given)	6.23
CCc1nnc(Nc2cc(C)nc(C3CN(C(=O)C(C)C)CCO3)c2)s1 (stereo not given)	-1.78
CNS(=O)(=O)CC(=O)N(C1CCCC1)C1CC1	-3.58
Cc1c(C(=O)NC2CCCOC2)nnn1-c1ccc(Cl)cc1F (stereo not given)	0.0565
Cc1nc(-n2nc(-c3cccs3)cc2N)[nH]c(=O)c1C	-14.4
CN(CCSc1nncn1CC(F)(F)F)c1ccccc1	8.89
COc1ccc2c(c1)CCCN(CC(=O)NCC1CCCO1)C2 (stereo not given)	-4.46
Cc1ccccc1C(CC(=O)N1CCc2sccc2C1)NC(N)=O (stereo not given)	11.7
O=C(O)C1(O)CCN(c2ccc3cccc(Cl)c3n2)CC1	13.6
COc1cc(-c2cccc3c2OC(CN)C3)cc(OC)c1OC (stereo not given)	-5.11
CC(C(=O)NCc1ccc(F)cc1)N(C)CCN1CCOCC1 (stereo not given)	2.87
CCN1CC2(CCN(CC3CCCO3)CC2)OC1=O (stereo not given)	-9.49
CC(C)N1CCCC(CNC(=O)CN(C)S(=O)(=O)c2ccccc2)C1 (stereo not given)	-1.71
CSc1nccc(N2CCC3(CCCN(Cc4ccc(F)cc4)C3)C2)n1 (stereo not given)	3.61
